KDM5B inh – KDM5B demethylase inhibition; Q9UGL1; KDM5B demethylase, FDH-coupled NADH fluorescence (FDH is formaldehyde dehydrogenase); Potency, µM (highest dose often 57.7 µM), actives largely listed as inhibitors; hit rate 2.6% among 220,000; AID 1347165; active = well fitted inhibition curve with a large enough effect; also: 0% is about no effect; nearly all actives have a fitted effect of over 70% in size
Target sequence (Q9UGL1 whole entry, looked up): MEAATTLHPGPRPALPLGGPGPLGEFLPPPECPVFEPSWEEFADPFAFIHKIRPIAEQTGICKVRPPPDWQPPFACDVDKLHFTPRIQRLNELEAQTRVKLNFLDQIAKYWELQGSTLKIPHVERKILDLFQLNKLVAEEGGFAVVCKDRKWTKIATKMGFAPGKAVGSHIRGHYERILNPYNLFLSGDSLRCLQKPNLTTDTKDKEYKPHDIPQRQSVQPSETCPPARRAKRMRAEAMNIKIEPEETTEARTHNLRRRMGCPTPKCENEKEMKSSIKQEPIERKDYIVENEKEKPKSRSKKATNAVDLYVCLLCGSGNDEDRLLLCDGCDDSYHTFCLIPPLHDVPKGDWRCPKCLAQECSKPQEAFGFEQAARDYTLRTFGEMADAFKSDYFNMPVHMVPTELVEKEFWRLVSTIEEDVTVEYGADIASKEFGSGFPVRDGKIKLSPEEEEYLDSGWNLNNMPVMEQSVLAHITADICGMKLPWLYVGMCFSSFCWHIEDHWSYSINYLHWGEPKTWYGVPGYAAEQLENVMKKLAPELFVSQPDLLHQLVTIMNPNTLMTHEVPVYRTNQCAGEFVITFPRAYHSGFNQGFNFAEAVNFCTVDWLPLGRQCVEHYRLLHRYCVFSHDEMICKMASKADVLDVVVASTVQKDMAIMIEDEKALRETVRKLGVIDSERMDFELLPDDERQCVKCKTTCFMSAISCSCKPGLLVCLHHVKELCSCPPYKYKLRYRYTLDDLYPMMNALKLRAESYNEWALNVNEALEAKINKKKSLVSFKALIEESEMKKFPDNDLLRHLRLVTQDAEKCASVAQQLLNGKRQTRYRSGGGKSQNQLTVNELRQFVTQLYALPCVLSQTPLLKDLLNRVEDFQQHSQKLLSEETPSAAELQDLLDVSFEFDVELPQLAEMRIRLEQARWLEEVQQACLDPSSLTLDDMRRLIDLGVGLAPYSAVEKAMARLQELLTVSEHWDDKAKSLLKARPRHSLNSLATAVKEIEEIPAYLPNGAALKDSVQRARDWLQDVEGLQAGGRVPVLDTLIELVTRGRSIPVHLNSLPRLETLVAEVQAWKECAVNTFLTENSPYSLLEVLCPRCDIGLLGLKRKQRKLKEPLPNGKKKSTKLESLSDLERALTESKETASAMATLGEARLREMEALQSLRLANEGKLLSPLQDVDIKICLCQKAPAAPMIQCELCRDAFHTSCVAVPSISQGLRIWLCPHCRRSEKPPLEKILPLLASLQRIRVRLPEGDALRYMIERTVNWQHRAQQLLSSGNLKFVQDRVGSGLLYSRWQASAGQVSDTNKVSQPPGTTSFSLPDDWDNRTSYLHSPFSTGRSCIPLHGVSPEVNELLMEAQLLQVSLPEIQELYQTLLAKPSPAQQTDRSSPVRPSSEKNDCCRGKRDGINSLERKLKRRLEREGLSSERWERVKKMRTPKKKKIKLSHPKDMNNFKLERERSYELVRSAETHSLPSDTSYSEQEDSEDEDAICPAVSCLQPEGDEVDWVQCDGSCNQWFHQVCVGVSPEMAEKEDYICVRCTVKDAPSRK
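Coupled FDH/NAD⁺ fluorescence readout. KDM5BΔAP 200 nM final; compound titration, 10 min RT preincubation; substrate mix 12.5 µM H3K4me3, 25 µM 2-OG, 50 µM Fe(II), 100 µM ascorbate, 0.25 mM NAD⁺, 0.25 U/mL FDH; ΔRFU over 30 min.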
* = called active by the depositor; i = inactive. Many of the other results were omitted from the sample, so hits are more common in it than they were. Potency is read from the fitted curve at half-maximal effect.

SMILES	KDM5B inh
O=C(NC1CC1)c1ccc2nnc(-c3ccc(Cl)cc3)n2c1	50.1µM*
CCc1nc2c(=O)n(CC(=O)NCc3ccc(SC)cc3)nc(C)c2s1	i
Cn1ncc(CN2CCc3nc(-c4ccc(F)cc4F)[nH]c3C2)c1C1CC1	25.1µM*
FC(F)(F)c1cc(Nc2cnc3ccc(N4CCOCC4)nn23)ccc1Cl	31.6µM*
Cc1oc(-c2ccccc2)nc1CC(=O)NCC1CCCO1 (stereo unspecified)	i
Cc1cnc2c(S(=O)(=O)NCCN3CCOCC3)cccc2c1	i
CCn1cnc2c1c(=O)n(CC(=O)Nc1ccc(N3CCCC3)cc1)c(=O)n2Cc1ccccc1	i
C/C(c1cccs1)=[N+](\[O-])C(C)/C(=N/O)c1ccco1 (stereo unspecified)	i
CC(C)C[C@@H]1N[C@H](C(=O)O)Cc2cn(Cc3nccn3C)c3cccc1c23	31.6µM*
O=C(O)CSc1ccc(Cl)c(Cl)c1Cl	i
Cc1ccc2[nH]c(C(=O)NCc3ccc4c(c3)OCO4)cc2c1	i
COc1cccc(Nc2cnc3ccc(N4CCOCC4)nn23)c1	i
CCCN1C=NS(=O)(=O)c2cc(C(=O)NC3CCCCC3)ccc21	i
Clc1ccc(CSc2nc3ncccc3[nH]2)cc1	i
COc1ccc(-c2ccnc(-c3nnc(C)n3CCN(C)C)c2)cc1OC	28.2µM*
COc1ccc(OC)c(CN2CCN(Cc3ccc(C(F)(F)F)cc3)CC2)c1	i
O=C(NCCCn1cccn1)C1CCN(C(=O)N2CC3CC(C2)[C@H]2CCCC(=O)N2C3)CC1 (stereo partly specified)	i
CN(Cc1ccc(N2CCOCC2)cc1)C(=O)[C@H]1CN(Cc2ccccc2)C[C@H]1C(=O)O	i
O=C1NCCCCCCN(C(=O)CCc2ccccc2)[C@H]2C[C@H](c3nc(-c4cnccn4)no3)C[C@@H]12	i
COc1ccc(C(=O)OCC(=O)NC2CCCCC2)cc1F	i
CC(C)(C)c1ccc(-c2nnc(SCC(=O)N3CCOCC3)n2C2CCCCC2)cc1	i
Cc1cccc(C)c1OCCCOc1ccccc1/C=N/NC(=O)c1cccc(Cl)c1	i
Cc1cccc(NC(=O)Nc2ccc(C)n(CC(=O)Nc3ccc(C)c(C)c3)c2=O)c1	i
O=C(Cc1ccc(F)cc1)NCc1nnc2cc(-c3nc(C4CC4)no3)ccn12	28.2µM*
Cc1cc(C(=O)NC(C)CCc2ccccc2)cs1 (stereo unspecified)	i
SMILES	KDM5B inh
O=C1CC(c2ccccc2)N(C(=O)CNC(=O)c2cnccn2)CCCCCN1 (stereo unspecified)	i
Cc1cccc(-c2ccc3c(c2)C(=O)N2C[C@H](O)C[C@H]2C(=O)N3)c1C	i
CCOC(=O)c1c(C)c(-c2ccccc2)n(CC(=O)Nc2cccc(SC)c2)c1C	i
COc1ccc(C(=O)OC(C)C(=O)Nc2c(C)n(C)n(-c3ccccc3)c2=O)cc1 (stereo unspecified)	i
O=C(C1CCCC1)N1CCC(Oc2cnc3c(ccn3-c3cncnc3)c2)CC1	i
Cc1ccc(CNC(=O)N2CCCCCCNC(=O)[C@@H]3C[C@@H](C(=O)NCCc4cnc[nH]4)C[C@@H]32)cc1	i
COCc1ccc2c(c1)c(OC(C)(C)C(=O)NCc1cnccn1)nn2Cc1ccccc1	i
CCCOc1ccc(NC(=O)Cc2ccccc2)c2cccnc12	i
C=CCCC(CN1CCCOCC1)Oc1ccc2cccc(OC)c2n1 (stereo unspecified)	31.6µM*
O=C(Nc1cccc(NC(=O)C2CCCC2)c1)C1CCCC1	i
Cc1ccc(-c2nc(CC(=O)NC3CCN(Cc4ccccc4)CC3)cs2)cc1	i
O=C1NCC2(CCCN(C(=O)c3cn[nH]c3-n3cnnn3)C2)O1 (stereo unspecified)	i
CN1CCC2(C1)CN(CC1CC1)c1ccc(C(=O)NC3CCCCC3)cc12 (stereo unspecified)	39.8µM*
COCCCNC(=O)C1(CCO)CCN(Cc2ccccc2)C1 (stereo unspecified)	i
Cc1ccc(C(=O)NCCN2CCc3ccccc3C2)cc1F	i
O=C(Nc1c(NC2CCCCC2)c2ccccc2oc1=O)c1cccc(Cl)c1	i
Cc1ccc(Cl)cc1NC(=O)CCc1ncc(-c2ccc(F)cc2)o1	i
CCOc1cccc(C2CC(=O)NC3=C2C(=O)CC(C)(C)C3)c1 (stereo unspecified)	i
Cc1nc(-c2cccs2)c(CC(=O)Nc2ccc3c(c2)OCCO3)s1	i
COc1ccc(NC(=O)Nc2nnc(N3CCCC(C)C3)s2)cc1 (stereo unspecified)	i
Cc1noc2c(NCCN(C)C)cc(-c3ccccc3)nc12	i
O=C(NC1CCCCC1)O[C@@H]1CO[C@H]2[C@@H]1OC[C@@H]2Nc1nccc(-c2cccs2)n1	31.6µM*
O=S(=O)(N[C@H]1CO[C@H]2[C@@H]1OC[C@@H]2Nc1nccc(-c2ccc3c(c2)OCO3)n1)c1ccc2ccccc2c1	28.2µM*
CCOc1ccc(C(=O)OCc2ncc(-c3ccccc3)o2)cc1	i
COc1cccc(CSC2=NS(=O)(=O)c3ccccc3N2Cc2ccccc2)c1	i
SMILES	KDM5B inh
COc1ccc(-c2cn3cc(C(=O)NCCO)nc3c(=O)n2CC2CC2)c(F)c1	i
Cc1ccc(CN(C)C(=O)CSc2nc(-c3cccs3)nc3ccccc23)o1	i
COc1ccc(/C=N/OCc2ccc(F)cc2Cl)cc1OCc1ccccc1	i
Cc1ccc(-c2nnc([C@H]3CCN(C(C)C)C3)o2)cc1	31.6µM*
O=C([C@H]1CCC[C@H](O)C1)N1CCN(Cc2ccc(C(F)(F)F)cc2)CC1	i
COc1cccc([C@H]2CN(C(=O)c3c(C)nn4c(C)cc(C)nc34)C[C@@H]2N)c1	28.2µM*
Cc1cc(C)cc(NC(=O)CCc2ncc(-c3ccc(F)cc3F)o2)c1	i
COc1ccc(C)cc1NC(=O)C(C)O/N=C/c1ccc(Cl)cc1 (stereo unspecified)	i
O=C(C1CC(=O)N(C2CC2)C1)N1CCC(Oc2cccnc2)CC1 (stereo unspecified)	i
Cc1ccc(C(=O)NC2CCCN(c3cc(-c4ccc(F)cc4)[nH]n3)C2)cn1 (stereo unspecified)	i
O=C(NCc1ccc(N2CCOCC2)cc1)c1cc2c(s1)CN(C1CC1)C2	11.2µM*
NC(=O)c1noc(CN2CC[C@@H]3[C@@H](CCC(=O)N3CCc3ccccc3)C2)n1	i
Cc1cc(CNC(=O)C2(C(N)=O)CC2)c2[nH]c(-c3ccccc3)c(C)c2c1	28.2µM*
COc1ncccc1-c1cnc2[nH]cc(CC(=O)Nc3nc(C)cs3)c2c1	i
COc1ccc(-c2ccnc3nc(Cc4cc(F)cc(F)c4)nn23)c(F)c1	i
CC(CCc1ccccc1)NC(=O)c1ccc2c(c1)N(Cc1ccccc1)C(=O)CS2=O (stereo unspecified)	i
COc1ccc(C(=O)Nc2ccc3c(c2)CN(Cc2ccc(OC)cc2OC)C(=O)C(C)O3)cc1 (stereo unspecified)	i
COc1ccc(C(N)=O)c(OCc2coc(-c3ccccc3)n2)c1	i
C/C(=N\NC(=O)Cc1cccs1)c1cccc2ccccc12	i
Cn1c(=O)c2c(ncn2CC(=O)Nc2ccc3c(c2)OC2(CCCC2)O3)n(C)c1=O	i
O=C(Cn1ncn2nc(-c3cccs3)cc2c1=O)NCc1ccc(Cl)cc1	i
CN1CC2(CCN(Cc3ccccn3)CC2)CC1C(=O)N1CCOCC1 (stereo unspecified)	20µM*
O=C(NCc1ccc(F)cc1)c1ccc(-c2ccccc2)cc1	i
Fc1cccc(Cl)c1/C=N/N=C1c2ccccc2-c2ccccc21	i
Cc1ccccc1C(=O)NC(NC(=O)c1ccccc1C)c1ccc(Br)cc1	i
COc1ccc(CNC(=O)N[C@@H]2CN(c3ncccn3)C[C@H]2CN(C)C)cc1	28.2µM*
CCOc1ccccc1/C=C1\Oc2cc(OS(C)(=O)=O)ccc2C1=O	i
Cc1cn2nc(-c3nc(C4CCCN(C(=O)c5ccc(C)s5)C4)no3)cc2c(=O)[nH]1 (stereo unspecified)	28.2µM*
COc1ccc(CCC(=O)N2CCC3(CC2)NC(=O)N(c2ccc(F)cc2)N3)cc1	i

Source: PubChem BioAssay
